Assay outcomes as filed in PubChem BioAssay.
Beta apoptosis = blocks beta cell apoptosis | INS-1E cytokine-induced death, ATP luminescence, 48 h; percent of positive-control rescue, neutral wells zero | protection from apoptosis, % (no concentration beside the values) | 0.8% of 300,000 active | AID 435005;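 active = Every replicate reaches about 75%, or at least half do and their mean reaches it too, limit read from the data; inconclusive = At least half of replicates reach the limit but their mean does not; inactive = Under half of replicates reach the limit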;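 also: 0% = cytokine-treated negative control wells and 100% = positive control rescue; higher means more ATP so stronger rescue from cytokine killing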
CSC inhib = cancer stem cell inhibition. AID 2717. inhibition, % at 7.5 µM. cancer stem cell-like cells viability, luminescence. 1.1% of 300,000 active; in the data active = inhibition above about 75%; inconclusive = no clear call, values can overlap the other calls; tested in HMLE shEcad cells
Mdm2 MdmX PPI = human Mdm2/MdmX binding inhibition. SaOS-2 split-luciferase Mdm2/MdmX complementation, luminescence. inhibition, % at 8 µM. 3% of 330,000 active;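 active = inhibition of at least 50% at 8 µM in the primary screen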
Target sequence (O15151 whole entry, looked up): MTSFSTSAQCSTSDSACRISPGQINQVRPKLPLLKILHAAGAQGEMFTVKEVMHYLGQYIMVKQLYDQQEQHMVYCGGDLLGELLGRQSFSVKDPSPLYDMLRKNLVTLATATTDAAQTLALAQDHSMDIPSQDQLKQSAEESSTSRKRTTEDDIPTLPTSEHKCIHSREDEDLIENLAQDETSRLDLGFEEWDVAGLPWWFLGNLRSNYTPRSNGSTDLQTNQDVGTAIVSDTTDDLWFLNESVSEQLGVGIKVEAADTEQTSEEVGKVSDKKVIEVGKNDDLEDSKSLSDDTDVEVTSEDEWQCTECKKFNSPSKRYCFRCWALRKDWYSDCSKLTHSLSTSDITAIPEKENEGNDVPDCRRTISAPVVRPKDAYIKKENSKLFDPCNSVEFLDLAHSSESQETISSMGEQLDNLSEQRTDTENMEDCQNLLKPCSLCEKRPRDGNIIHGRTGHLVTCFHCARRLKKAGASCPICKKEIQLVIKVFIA
Target sequence (Q00987 whole entry, looked up): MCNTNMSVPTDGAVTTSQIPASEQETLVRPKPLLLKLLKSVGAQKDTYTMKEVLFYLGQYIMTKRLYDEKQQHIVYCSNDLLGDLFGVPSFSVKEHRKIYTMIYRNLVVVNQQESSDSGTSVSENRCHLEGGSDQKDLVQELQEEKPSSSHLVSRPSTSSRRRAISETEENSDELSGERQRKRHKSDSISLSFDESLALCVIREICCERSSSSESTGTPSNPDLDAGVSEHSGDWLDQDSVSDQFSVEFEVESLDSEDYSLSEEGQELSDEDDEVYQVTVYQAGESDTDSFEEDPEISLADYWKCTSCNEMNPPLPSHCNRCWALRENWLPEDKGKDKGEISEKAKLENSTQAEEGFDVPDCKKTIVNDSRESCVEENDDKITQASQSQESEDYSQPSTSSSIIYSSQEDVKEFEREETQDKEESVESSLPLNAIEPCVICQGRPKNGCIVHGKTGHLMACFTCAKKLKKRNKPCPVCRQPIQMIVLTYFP
SKKanGAS inh = SKKanGAS growth inhibition; 1.3% of 300,000 active; inhibition, % at 7.5 µM; AID 1662; S. pyogenes SKKanGAS, kanamycin growth, BacTiter-Glo, 6 h;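 active = mean replicate score, as percent of positive control median, at least 50; inconclusive = mean below 50 but one replicate at or above 50; inactive = mean and every replicate below 50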;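 also: strain carries kanamycin resistance gene driven by streptokinase promoter and grows in 40 µg/ml kanamycin; loss of luminescence reflects streptokinase promoter inhibition or plain growth inhibition; 0% = median of DMSO wells and 100% = positive control at its reference dose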
MPTP block = inhibitors of mitochondrial permeability transition pore; isolated mouse mitochondria, Ca2+ swelling absorbance, 30 min; inhibition, % at 10 µM; 1.4% of 360,000 active; AID 602449;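 active = inhibition of 50% or more, scaled per plate between neutral and stimulator controls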;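 also: 0% = DMSO wells given calcium and 100% = 1 mM EGTA wells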
GRIN3A LBD mod = modulators (binders) of human NR3A ligand-binding domain; NR3A LBD differential scanning fluorimetry, Tm shift; 0% = protein alone, 100% = glycine-bound protein; Tm shift relative to glycine control, % at 25 µM; 2.5% of 340,000 active; AID 1259313;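 active = melting temperature shift of at least 10% of the positive control shift, at one fixed dose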
Mdm2-MdmX conf = confirmation of human Mdm2/MdmX interaction inhibitors; inhibition, % at 8 µM; 55% of 10,000 active; Mdm2-MdmX binding, luminescent assay; shares compounds with Mdm2 MdmX PPI; in the data active = inhibition above about 40%
Full FLuc ctr = inhibits full-length luciferase, flagging false Mdm2/MdmX hits; shares compounds with Mdm2 MdmX PPI; SaOS-2 full-length luciferase counterscreen, luminescence; inhibition, % at 8 µM; 77% of 6,200 active;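 active = mean inhibition at 8 µM reaching about 37%, which flags the compound as non-specific, limit read from the data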;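 also: p53-null SaOS-2 cells with luciferase driven by a doxycycline-inducible promoter; compound on cells about two nights before reading with doxycycline added after day one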
* marks the source's active call; other numbers are inactive results; ? = inconclusive; . = not tested or not shown. Rows were chosen to be rich in hits. Some 6.9% of all compounds tested hit in one or more screens of this group.

SMILES | Beta apoptosis | CSC inhib | Mdm2 MdmX PPI | SKKanGAS inh | MPTP block | GRIN3A LBD mod | Mdm2-MdmX conf | others
CN(C)CCCNC(=O)C[C@H]1C[C@H](C(=O)N2CCCCC2)[C@@]2(C)c3[nH]c4cc(-c5ccco5)ccc4c3CCN2C1=O | . | . | 40.8 | . | -2.3 | -2.6 | .
CC(C)(C)C1CCC(CN2C(Nc3ccccc3)=NC[C@@H]2Cc2ccccc2)CC1 (stereo not given in full) | 23.5 | 106.7* | 100.5* | . | 5.9 | -1.8 | 39.9 | Full FLuc ctr=47.2*
CCOc1ccc(NC(=O)CCN2C(=O)c3ccccc3C2=O)cc1 | -2.9 | -24.6 | 30.9 | . | 0.0 | 0.7 | .
Cc1ccc(S(=O)(=O)c2nc(S(=O)(=O)c3ccccc3)sc2N2CCN(CCO)CC2)cc1 | . | . | 52.7* | -4.7 | -1.7 | 0.1 | 10.9
Cc1nc(NC2=NCN(CCCN3CCOCC3)CN2)nc2c(C)cccc12 | 3.5 | 5.2 | 97.3* | . | -0.3 | -1.4 | 96.4* | Full FLuc ctr=25.4
CCN1CCN(C(=S)Nc2ccc3nc(N4CCN(CC)CC4)cc(C)c3c2)CC1 | -7.3 | -3.2 | 30.2 | -1.3 | 0.6 | -1.0 | .
FC(F)(F)c1cc(CCN2CCNC[C@H]2Cc2cccc3ccccc23)cc(C(F)(F)F)c1 | 5.4 | ? | 100.2* | 69.8* | -1.7 | -17.8 | 36.1 | Full FLuc ctr=74.8*
COc1ccc2c(c1)-c1c(sn(-c3ccc(OC)c(OC)c3)c1=S)C(C)(C)N2 | . | 74.1 | 54.5* | 19.6 | -5.0 | -10.4 | 18.6
O=C(CSc1nnc(-c2cccs2)o1)c1cccs1 | -10.4 | 0.5 | -31.4 | -1.5 | -1.0 | 1.4 | .
Cc1ccc(NC(=O)O/N=C/c2c(C)nn(C(C)(C)C)c2C)cc1Cl | -1.9 | 1.4 | 79.5* | 17.1 | 10.3 | -4.4 | 91.8* | Full FLuc ctr=54.0*
CCOC(=O)CSC1=C(C#N)C(c2ccc(C)o2)CC(=O)N1 (stereo not given) | 28.3 | 58.2 | 64.7* | -8.4 | -2.9 | 0.3 | 52.0* | Full FLuc ctr=73.0*
COCCNc1ncnc2c1ncn2[C@H]1CN(Cc2ccc(-c3ccccc3)cc2)C[C@@H](CO)O1 | . | . | . | . | -0.3 | . | .
Cc1cc(C(=O)OCC(=O)Nc2ccccc2[N+](=O)[O-])c2ccccc2n1 | 2.4 | -9.7 | 9.1 | 3.8 | -0.9 | 7.7 | .
COc1ccc(-n2c(SCC(=O)NCC3CCCO3)nc3ccccc3c2=O)cc1Cl (stereo not given) | . | . | . | . | -0.1 | . | .
COc1cc(C(CCN2CCCCC2)c2c(OC)cc(OC)c3c(C)cc(=O)oc23)cc(OC)c1OC (stereo not given) | 1.6 | 4.2 | 10.5 | -1.8 | -0.5 | -2.4 | .
CCCc1ccc(S(=O)(=O)NCCc2ccncc2)cc1 | 9.7 | -0.8 | 2.6 | -26.1 | 8.3 | 0.4 | .
Cc1cc(C)c2nc(N(CCCN(C)C)C(=O)c3ccc4c(c3)CCCC4)sc2c1 | . | -0.6 | 76.6* | 5.8 | . | 1.4 | 34.1
Cc1ccc(C)c(N2CCN(C(=O)c3ccc4nc(-c5ccco5)c(-c5ccco5)nc4c3)CC2)c1 | 0.7 | -0.2 | 0.3 | 30.3 | 17.7 | -1.6 | .
Cc1ccc2cc(CN(CC3CCCO3)C(=S)Nc3ccccc3)c(=O)[nH]c2c1C (stereo not given) | 8.8 | 60.6 | 85.2* | 2.4 | 2.1 | 0.3 | 85.8* | Full FLuc ctr=35.3
CCc1ccc(-c2nc(CN3CCC(C(=O)NCCN(CC)c4ccccc4)CC3)c(C)o2)cc1 | 18.0 | 15.8 | 77.5* | 11.8 | 2.8 | -4.4 | 79.8* | Full FLuc ctr=59.3*
Cc1[nH]c2ccccc2c1/C=N/NC(=O)CNC(=O)Cc1ccccc1 | 0.7 | 22.8 | 13.5 | -4.4 | -2.0 | -4.1 | .
O=C(c1ccc(Cl)cc1)N1CCCCC(Sc2nnc(-c3ccc4c(c3)OCO4)o2)C1=O (stereo not given) | -2.6 | 8.4 | 83.9* | 3.2 | -0.9 | -0.3 | 82.3* | Full FLuc ctr=49.6*
COc1ccc(Cc2nnc3sc(SCC(=O)Nc4ccccc4)nn3c2=O)cc1OC | . | 11.2 | -1.6 | -12.3 | -2.5 | 0.8 | .
COc1ccc(/C=N/NC(=O)c2ccc(CSc3nc(C)cc(C)n3)cc2)cc1O | 0.4 | 24.9 | 5.3 | -1.6 | -0.8 | 2.3 | .
Cc1nnc2ccc(-c3cccc(NS(=O)(=O)c4ccccc4Cl)c3)nn12 | 5.4 | 13.5 | 56.3* | 40.7 | -0.8 | -1.4 | 57.0* | Full FLuc ctr=55.5*
SMILES | Beta apoptosis | CSC inhib | Mdm2 MdmX PPI | SKKanGAS inh | MPTP block | GRIN3A LBD mod | Mdm2-MdmX conf | others
C#CCn1c(=NC(=O)c2ccc(S(=O)(=O)N3CCc4ccccc4C3)cc2)sc2cc(S(N)(=O)=O)ccc21 | 103.8* | . | 86.4* | 8.7 | 1.1 | -3.7 | 54.6* | Full FLuc ctr=23.0
Cc1ccc(NC(=O)C2CCN(c3ncnc4sc(C)c(C)c34)CC2)cc1S(=O)(=O)N(C)C | 22.9 | 1.9 | 45.4 | 3.7 | -1.4 | 1.2 | .
NS(=O)(=O)c1ccc(CCNc2nc3c(-c4cccc(F)c4)nnn3c3ccccc23)cc1 | 18.8 | 4.6 | 67.1* | 12.8 | 1.5 | 14.7* | 31.1
CC(C)CNC(=O)CCCc1c[nH]c2ccccc12 | -3.2 | . | 24.6 | -7.3 | 1.6 | -0.4 | .
Cc1ccc(/C=N/NC(=O)Cc2ccc(Cl)cc2)c(O)c1 | 83.4* | 55.7 | 60.4* | 100.8* | 26.4 | -8.0 | 53.8* | Full FLuc ctr=42.2*
CC(C)(C)NC(=O)C(c1ccc(-c2ccccc2)cc1)N(C[C@H]1CC[C@@H]([C@@H]2CC[C@H](CO)O2)O1)C(=O)c1cccc(Cl)c1 (stereo not given in full) | . | . | 50.1* | . | -1.3 | -2.6 | 10.9
O=C(Nc1ccccc1)c1ccc(CN2CCc3ccccc3C2)cc1 | -0.5 | 17.8 | 16.5 | -9.2 | -0.6 | -0.4 | .
Cc1ccc(CS(=O)Cc2ccc(C(=O)N3CCN(c4ccccn4)CC3)o2)cc1 (stereo not given) | 0.9 | -12.1 | 22.3 | -0.4 | -1.0 | -1.0 | .
COc1ccc(OC)c(Nc2c3c(nc4ccccc24)CCC3)c1 | 13.5 | 57.4 | 50.6* | -3.1 | 1.3 | -3.9 | 62.0* | Full FLuc ctr=78.6*
O=C(Oc1ccc2ccccc2c1Br)N1CCCCCC1 | 8.7 | -17.2 | 58.6* | 28.1 | 3.8 | -0.3 | 41.8* | Full FLuc ctr=149.9*
O=C(CNC(=O)c1ccccc1C(F)(F)F)N/N=C/c1cccs1 | 0.7 | -6.9 | 3.6 | -7.1 | -0.2 | -0.8 | .
CCCOc1ccc(C(=O)Nc2ccc(S(=O)(=O)NC3=NCCCCC3)cc2)cc1 | 3.2 | . | 17.1 | 1.5 | -1.3 | 2.0 | .
CCOc1ccc2c(c1)sc(N)[n+]2Cc1cc(C)cc2cccnc12 | 62.9 | -6.0 | 57.9* | 5.0 | 41.9 | -3.7 | 64.9* | Full FLuc ctr=60.0*
Cc1ccc(S(=O)(=O)n2nc(C)cc2C)cc1 | 0.0 | -9.1 | 5.2 | -5.0 | -2.8 | -3.8 | .
COc1ccc(C(NC(=O)/C=C/c2ccco2)c2ccc(OC)c(OC)c2)cc1 (stereo not given) | 1.2 | . | -44.6 | -0.6 | 1.8 | -12.9 | .
